Screening results deposited in PubChem BioAssay by National Center for Advancing Translational Sciences (NCATS).
MCF10A rerep: induces DNA re-replication in MCF 10a normal breast cells. MCF 10A DNA re-replication, Hoechst nuclear intensity, 48 h. 350,000 tested, 2.9% active. Potency, µM (titrated, usually from 46.1 µM), without a hit: top-dose activity, positive = re-replication, actives largely listed as activators; note: % of control where 0% means no effect; nearly all actives have a fitted effect of over 50% in size
KB-V1 MDR tox: kills drug-selected multidrug resistant KB-V1 cells | AID 1347076 | KB-V1 MDR cells viability, CellTiter-Glo, 72 h | Potency, µM (highest dose often 46.1 µM), hits mostly cytotoxic | 400,000 tested, 3.4% active; note: % is set by controls: 0 for no effect and ±100 for the full control effect; nearly all actives have a fitted effect of over 60% in size
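Drug-selected KB-V1 cells, grown in DMEM lacking phenol red with 10% FBS, receive compound titrations; after three days at 37 degrees C, surviving cell ATP is quantified by CellTiter-Glo luminescence and responses normalized and curve-fitted.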
KB-3-1 cytotox: kills parental KB-3-1 adenocarcinoma cells; Potency, µM (highest dose often 46.1 µM), hits mostly cytotoxic; AID 1347075; 400,000 tested, 1.4% active; KB-3-1 viability, CellTiter-Glo ATP luminescence, 72 h; note: % is set by controls: 0 for no effect and ±100 for the full control effect; nearly all actives have a fitted effect of over 60% in size
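Viability of parental KB-3-1 cells, measured by CellTiter-Glo luminescence, followed a 72 h incubation at 37 °C with pinned compounds in phenol-red-free DMEM containing 10% FBS.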
HT1080 IDH1KD tx: toxicity to HT-1080 IDH1 knockdown cells (counter line). HT-1080 IDH1 knockdown viability, ATP luminescence, 48 h. 360,000 tested, 2% active. Potency, µM (top dose mostly 46.1 µM), without a hit: at the highest dose activity, negative = toxicity, most hits filed as cytotoxic. AID 686971;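 note: 0% = DMSO wells and -100% = cell-free medium wells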
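HT-1080-IDH1KD cells (IDH1 knocked down), 750/well in RPMI with 5% FBS, treated with compound 48 h at 37 degrees C. Viability by CellTiter-Glo luminescence, normalised to DMSO and no-cell wells; concentration-response curves classed.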
HT1080NT lethal: kills 2HG-producing HT-1080-NT fibrosarcoma cells. AID 686970. 360,000 tested, 1.6% active. HT-1080-NT fibrosarcoma viability, CellTiter-Glo ATP luminescence, 48 h. Potency, µM (top dose mostly 46.1 µM), for inactives: top-dose activity, negative = less viability, actives largely listed as cytotoxic;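 note: NT is the 2HG producing partner of a matched IDH1 knockdown line; 0% = DMSO-treated cells and -100% = media-only wells without cells; nearly all actives have a fitted effect of over 55% in size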
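Compounds were tested in concentration-response format on HT-1080-NT cells for 48 hours at 37 degrees C. Cell viability came from CellTiter-Glo luminescence; curves were classified by r2, response magnitude and activity.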
SW480 rerep: induces DNA re-replication in SW480 colon adenocarcinoma cells; SW480 DNA re-replication, Hoechst DNA content imaging, 48 h; Potency, µM (highest dose often 46.1 µM), without a hit: top-dose re-replication activation, hits mostly activators; 340,000 tested, 1.8% active; AID 624297; note: % of control where 0% means no effect; nearly all actives have a fitted effect of over 55% in size
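Treated cells incubate 48 hr (37 C, 5% CO2), are stained 40 min with Hoechst, and nuclear fluorescence is enumerated; a rise in nuclei with high DNA signal marks re-replication.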
Active calls of the source: *; i = inactive; ? = inconclusive; / = no result shown; ! = not confirmed by another sample; [ ] = another dose, or the depositor's remark. In the library only some 8% were active in any assay of this set; here they are far more common. Calls come from the whole dose curve; as a rule, active = well fitted curve in the direction sought with a large enough effect; inconclusive = small, poorly fitted or top-dose-only effect, or another doubt; inactive = no such curve, though single readings can be large; an effect the other way counts as inactive or inconclusive. Potency is the fitted concentration of half-maximal effect.

SMILES	MCF10A rerep	KB-V1 MDR tox	KB-3-1 cytotox	HT1080 IDH1KD tx	HT1080NT lethal	SW480 rerep
COc1ccccc1N(Cc1ccccc1)S(=O)(=O)c1cc(C(=O)O)ccc1Cl	18µM*	i	i	?	?	2%
COc1ccc(OC)c(NC(=O)c2cc(=O)c3c(C)cc(C)cc3o2)c1	/	i	i	/	/	/
CC(=O)c1cccc(NC(=O)c2cc3sc(Cl)cc3n2C)c1	/	i	i	/	/	/
CC(C)NCC(O)Cn1c2c(c3ccccc31)CCc1c-2cnn1-c1ccccc1 (stereo not drawn)	18µM*	21µM*	16µM*	-12%[9.24 µM]	?	21%
OC(CSc1nnnn1-c1ccccc1)Cn1c2ccccc2c2ccccc21 (stereo not drawn)	/	21µM*	?	?	-53%	/
CC(C)(C)OC(=O)C(Cc1ccc(OC(C)(C)C)cc1)NC(=O)CNC(=O)OCc1ccccc1 (stereo not drawn)	?	2.9µM*	?	-14%	0%	-30%
O=C(NCc1cccnc1)c1ccc([N+](=O)[O-])o1	15µM*	23µM*	i	?	?	2.9µM*
CCCC(=O)NC(=S)Nc1c(C)cc(Br)cc1C	2%	?	18µM*	-4%	0%	15%
COc1ccc(C(=O)Nc2nccs2)cc1	5%	i	i	-1%	15%	-1%
COc1ccccc1NC(=O)COc1ccc(/C=N/NS(=O)(=O)c2ccc(C)cc2)cc1	?	i	i	4%	5%	19%
O=C(c1ccccc1)c1ccccc1N1C(=O)C=CC1=O	5.2µM*	i	i	?	16µM*	?
O=S(=O)(c1ccccc1)N1CCN(CCO)CC1	-4%	i	i	11%	9%	-30%
Brc1ccc(-c2noc(COc3ccc4c(c3)CCC4)n2)o1	10%	i	i	-3%	-5%	-11%
C/C(=N\NC(=O)c1cc(-c2ccc(C)s2)[nH]n1)c1ccncc1	12%	i	i	-13%	-22%	?
COC(=O)CCC(=O)NC(=S)Nc1sc(C)c(C)c1C(N)=O	1.2µM*	1.6µM*	0.65µM*	0.33µM*	?	?
C[C@H](N=C1NS(=O)(=O)c2ccccc21)C(=O)OCc1cc([N+](=O)[O-])cc2c1OCOC2	-5%	i	i	0%	12%	-6%
Cc1nn2cc(-c3ccc(-c4ccccc4)cc3)nc2s1	6%	?	i	15%	16%	8%
CCOc1ccccc1Nc1cc(C)nc2ccc(C)cc12	?	12µM*	?	?	?	-3%
CC(=O)N1CCc2c(sc(NC(=O)c3ccc4c(c3)OCCO4)c2C#N)C1	15µM*	?	?	12µM*	18µM*	18µM*
COc1ccc2c(c1OC)c(=O)n1c3ccc(OC(C)C(=O)NCCCN4CCOCC4)cc3c3ccnc2c31 (stereo not drawn)	5.8µM*	i	i	-11%	-2%	18µM*
O=C(CSCc1ccc(Cl)cc1)N/N=C/c1ccc(OCC(=O)Nc2ccccc2)cc1	2%	i	i	-22%	-12%	0%
COc1ccc(CNC(=O)CNC(C)c2ccc(F)cc2)cc1 (stereo not drawn)	-16%	i	i	5%	-2%	0%
CCc1nnc(NC(=O)CCc2c[nH]c3ccccc23)s1	-8%	i	i	0%	-18%	2%
Nc1ccc(/C=C/c2ccnc3ccccc23)cc1[N+](=O)[O-]	/	i	i	/	/	/
COc1ccc(-c2cc3nc(-c4ccccc4)cc(N4CCCC(O)C4)n3n2)cc1 (stereo not drawn)	21µM*	i	i	21µM*	?	?
SMILES	MCF10A rerep	KB-V1 MDR tox	KB-3-1 cytotox	HT1080 IDH1KD tx	HT1080NT lethal	SW480 rerep
O=C(NCCCN1CCOCC1)c1cc2c([nH]c3ccccc32)c(-c2cccc(Br)c2)n1	4.6µM*	?	?	?	?	16%
CCCCCCCCCC[n+]1ccc(/C=C/c2c[nH]c3ccccc23)cc1	/	?	5.2µM*	/	/	/
CC[n+]1c(/C=C/c2c[nH]c3ccccc23)ccc2cc(C)ccc21	-5%	i	9.2µM*	18µM*	29µM*	-16%
CCC(C)n1c(SCC(=O)Nc2ccccc2C(F)(F)F)nc2ccsc2c1=O (stereo not drawn)	10%	23µM*	i	-20%	-26%	10%
CCOc1ccc(NC(=O)CN(C)C(=O)c2csc3c2CCCC3)cc1OCC	-3%	15µM*	i	-1%	-2%	-4%
CCOc1cc(C(=O)N/N=C/C(Br)=C/c2ccccc2)cc(OCC)c1OCC	1.3µM*	?	?	2.1µM*	3.7µM*	?
COc1ccc(SC[C@H](C)CN2CC[C@H](C)CCC2=O)cc1	20%	8.2µM*!	18µM*!	7%	5%	-1%
CCOc1ccc(OCC)c(NC(=O)c2cnc(SC)nc2-c2ccccc2)c1	/	?	i	/	/	/
Cc1nc(NC(=O)/C=C/c2ccccc2)sc1C(=O)Nc1ccccc1	21µM*	i	i	?	?	?
Cc1ccc(C)c(CN2C(=O)c3ccccc3S(=O)c3ccc(C(=O)NCCC4=CCCCC4)cc32)c1 (stereo not drawn)	/	i	i	/	/	/
CCn1c2ccccc2c2nnc(SCN3C(=O)c4ccccc4C3=O)nc21	3%	8.2µM*	?	1%	1%	-3%
O=C(CSc1ncn[nH]1)NCc1ccccc1Cl	3%	i	i	13%	15%	-11%
O=C(C1CC1)N1CCc2cc(Br)cc(S(=O)(=O)N3CCCCCC3)c21	?	9.2µM*	?	-16%	-9%	16%
Cc1nc(Sc2nnnn2C)c2c3c(sc2n1)CCC3	1.5µM*	6.5µM*	3.3µM*	5.2µM*	3.3µM*	5.8µM*
CCOC(=O)C(C)(C)N(Cc1cccc(C)c1)S(=O)(=O)c1ccc(Cl)c([N+](=O)[O-])c1	5.2µM*	i	21µM*	?	-11%	?
O=C(Nc1nc2ccccc2[nH]1)C1CCN(C(=O)c2ccc(F)cc2)CC1	-10%	i	i	-5%	1%	-61%
Cn1cccc1/C=N/NC(=O)c1cc(-c2cccs2)nc2ccccc12	5.8µM*	6.5µM*	7.3µM*	?	?	15µM*
